Source: PubChem BioAssay (NCATS)
Measured potencies and affinities stand elsewhere. Activity calls are given as the source filed them. No rule for the calls is given here.
For efficacy in this document: 0% is about no effect.

Settings: Ebola virus entry assay, green fluorescence channel
With `CCCCCC(C)N` (stereo not given) the efficacy was -23% (inactive).
With `NC(N)=NCCN1CCCCCCC1` the efficacy was -19.4% (inactive).
For `CCn1ccc(NS(=O)(=O)c2ccc(N)cc2)nc1=O`, the efficacy was -11.6% (inactive).
In the case of `COc1ccc(O)cc1`, the efficacy is reported as 18.3% (inactive).
In the case of `CNC[C@H](O)c1cccc(O)c1`, the efficacy is reported as -23.9% (inactive).
In the case of `Cc1c(Nc2ncccc2C(=O)O)cccc1C(F)(F)F`, the efficacy is reported as -17.3% (inactive).
With `Cc1nc2ccc(CN(C)c3ccc(C(=O)N[C@@H](CCC(=O)O)C(=O)O)s3)cc2c(=O)[nH]1` the efficacy was 17.4% (inactive).
In the case of `Cc1cc(C)nc(NS(=O)(=O)c2ccc(N)cc2)n1`, the efficacy is reported as -8.79% (inactive).
In the case of `CC(C)(Oc1ccc(Cl)cc1)C(=O)OCCCOC(=O)C(C)(C)Oc1ccc(Cl)cc1`, the efficacy is reported as -14% (inactive).
With `Oc1cccc(O)c1` the efficacy was -18.5% (inactive).
In the case of `CSCC[C@H](NC(=O)[C@H](Cc1c[nH]c2ccccc12)NC(=O)CCNC(=O)OC(C)(C)C)C(=O)N[C@@H](CC(=O)O)C(=O)N[C@@H](Cc1ccccc1)C(N)=O`, the efficacy is reported as 9.45% (inactive).
With `CC(C)=CCC1C(=O)N(c2ccccc2)N(c2ccccc2)C1=O` the efficacy was -18% (inactive).
For `O=C(N/N=C/c1ccc([N+](=O)[O-])o1)c1ccc(O)cc1`, the efficacy was 14.6% (inactive).
For `c1ccc2c(c1)CCCC2C1=NCCN1` (stereo not given), the efficacy was -12.9% (inactive).
In the case of `NCCc1ccn[nH]1`, the efficacy is reported as 19.8% (inactive).
For `CC(C)(Oc1ccc(Cl)cc1)C(=O)O`, the efficacy was -14.9% (inactive).
In the case of `CCNC(=O)/C=C/c1cccc(Br)c1`, the efficacy is reported as -12% (inactive).
With `N#CSCC(=O)O` the efficacy was -33.9% (inactive).
In the case of `CN(C)C(=O)Oc1ccc[n+](C)c1`, the efficacy is reported as 18% (inactive).
For `CC(C)Cc1ccc(C(C)C(=O)O)cc1` (stereo not given), the efficacy was 17.8% (inactive).
With `Cc1coc2ccccc2c1=O` the efficacy was -25.1% (inactive).
With `COc1ccc(C(=O)CC(=O)c2ccc(C(C)(C)C)cc2)cc1` the efficacy was -14.9% (inactive).
For `CCCOC(=O)c1ccccc1`, the efficacy was 17.4% (inactive).
For `CCOC(=O)Oc1ccc(CCNC(=O)[C@H](CCSC)NC(C)=O)cc1OC(=O)OCC`, the efficacy was -12.4% (inactive).
In the case of `CN=C(NC#N)Nc1ccc(C2=NNC(=O)CC2C)cc1` (stereo not given), the efficacy is reported as -19.1% (inactive).
In the case of `CCCC(O)C(CC)CO` (stereo not given), the efficacy is reported as 14.1% (inactive).
In the case of `Cc1scc2c1N(C(=O)CN1CCN(C)CC1)c1ccccc1NC2=O`, the efficacy is reported as 20.4% (inactive).
With `O=C(O)Cc1sc(-c2ccccc2)nc1-c1ccc(Cl)cc1` the efficacy was -17.4% (inactive).
In the case of `COc1cc(C(=O)N2CCOCC2)cc(OC)c1OC`, the efficacy is reported as -19.5% (inactive).
In the case of `COc1ccc2[nH]cc(CCNC(C)=O)c2c1`, the efficacy is reported as -12.3% (inactive).
In the case of `O=C1O[C@H](CO)[C@@H](O)[C@H](O)[C@H]1O`, the efficacy is reported as 24.7% (inactive).
In the case of `COc1cc(C=O)ccc1O`, the efficacy is reported as -12.7% (inactive).
With `COc1ccc(C2CNC(=O)C2)cc1OC1CCCC1` (stereo not given) the efficacy was -23.7% (inactive).
With `Cc1c(C(C)C)c(=O)n(-c2ccccc2)n1C` the efficacy was 14.2% (inactive).
With `CC1c2ccccc2CN1NC(=O)c1ccc(Cl)c(S(N)(=O)=O)c1` (stereo not given) the efficacy was 14.8% (inactive).
With `COc1ccc(/C=N/NC(=O)c2ccncc2)cc1OC` the efficacy was 14.8% (inactive).
With `Nc1ccc(C(=O)Nc2ccccc2N)cc1` the efficacy was -27% (inactive).
For `O=C(O)CNC(=O)c1ccccc1`, the efficacy was -32.2% (inactive).
In the case of `N#C[C@H]1C[C@H]2C[C@@H]2N1C(=O)[C@@H](N)C12CC3CC(CC(O)(C3)C1)C2`, the efficacy is reported as -19.1% (inactive).
With `CC(=O)OCC(=O)[C@@]1(O)CC[C@H]2[C@@H]3CCC4=CC(=O)C=C[C@]4(C)[C@@]3(F)[C@@H](O)C[C@@]21C` the efficacy was 26.4% (inactive).

Settings: Ebola virus entry assay, green channel fluorescence
For `CCCCCC(C)N` (stereo not given), the outcome was “inactive”.
In the case of `NC(N)=NCCN1CCCCCCC1`, the outcome is reported as “inactive”.
With `CCn1ccc(NS(=O)(=O)c2ccc(N)cc2)nc1=O` the outcome was “inactive”.
With `COc1ccc(O)cc1` the outcome was “inactive”.
For `CNC[C@H](O)c1cccc(O)c1`, the outcome was “inactive”.
With `Cc1c(Nc2ncccc2C(=O)O)cccc1C(F)(F)F` the outcome was “inactive”.
With `Cc1nc2ccc(CN(C)c3ccc(C(=O)N[C@@H](CCC(=O)O)C(=O)O)s3)cc2c(=O)[nH]1` the outcome was “inactive”.
For `Cc1cc(C)nc(NS(=O)(=O)c2ccc(N)cc2)n1`, the outcome was “inactive”.
In the case of `CC(C)(Oc1ccc(Cl)cc1)C(=O)OCCCOC(=O)C(C)(C)Oc1ccc(Cl)cc1`, the outcome is reported as “inactive”.
With `Oc1cccc(O)c1` the outcome was “inactive”.
With `CSCC[C@H](NC(=O)[C@H](Cc1c[nH]c2ccccc12)NC(=O)CCNC(=O)OC(C)(C)C)C(=O)N[C@@H](CC(=O)O)C(=O)N[C@@H](Cc1ccccc1)C(N)=O` the outcome was “inactive”.
For `CC(C)=CCC1C(=O)N(c2ccccc2)N(c2ccccc2)C1=O`, the outcome was “inactive”.
In the case of `O=C(N/N=C/c1ccc([N+](=O)[O-])o1)c1ccc(O)cc1`, the outcome is reported as “inactive”.
For `c1ccc2c(c1)CCCC2C1=NCCN1` (stereo not given), the outcome was “inactive”.
In the case of `NCCc1ccn[nH]1`, the outcome is reported as “inactive”.
In the case of `CC(C)(Oc1ccc(Cl)cc1)C(=O)O`, the outcome is reported as “inactive”.
With `CCNC(=O)/C=C/c1cccc(Br)c1` the outcome was “inactive”.
For `N#CSCC(=O)O`, the outcome was “inactive”.
With `CN(C)C(=O)Oc1ccc[n+](C)c1` the outcome was “inactive”.
With `CC(C)Cc1ccc(C(C)C(=O)O)cc1` (stereo not given) the outcome was “inactive”.
For `Cc1coc2ccccc2c1=O`, the outcome was “inactive”.
With `COc1ccc(C(=O)CC(=O)c2ccc(C(C)(C)C)cc2)cc1` the outcome was “inactive”.
With `CCCOC(=O)c1ccccc1` the outcome was “inactive”.
For `CCOC(=O)Oc1ccc(CCNC(=O)[C@H](CCSC)NC(C)=O)cc1OC(=O)OCC`, the outcome was “inactive”.
With `CN=C(NC#N)Nc1ccc(C2=NNC(=O)CC2C)cc1` (stereo not given) the outcome was “inactive”.
For `CCCC(O)C(CC)CO` (stereo not given), the outcome was “inactive”.
In the case of `Cc1scc2c1N(C(=O)CN1CCN(C)CC1)c1ccccc1NC2=O`, the outcome is reported as “inactive”.
For `O=C(O)Cc1sc(-c2ccccc2)nc1-c1ccc(Cl)cc1`, the outcome was “inactive”.
For `COc1cc(C(=O)N2CCOCC2)cc(OC)c1OC`, the outcome was “inactive”.
With `COc1ccc2[nH]cc(CCNC(C)=O)c2c1` the outcome was “inactive”.
For `O=C1O[C@H](CO)[C@@H](O)[C@H](O)[C@H]1O`, the outcome was “inactive”.
With `COc1cc(C=O)ccc1O` the outcome was “inactive”.
In the case of `COc1ccc(C2CNC(=O)C2)cc1OC1CCCC1` (stereo not given), the outcome is reported as “inactive”.
For `Cc1c(C(C)C)c(=O)n(-c2ccccc2)n1C`, the outcome was “inactive”.
In the case of `CC1c2ccccc2CN1NC(=O)c1ccc(Cl)c(S(N)(=O)=O)c1` (stereo not given), the outcome is reported as “inactive”.
In the case of `COc1ccc(/C=N/NC(=O)c2ccncc2)cc1OC`, the outcome is reported as “inactive”.
In the case of `Nc1ccc(C(=O)Nc2ccccc2N)cc1`, the outcome is reported as “inactive”.
With `O=C(O)CNC(=O)c1ccccc1` the outcome was “inactive”.
In the case of `N#C[C@H]1C[C@H]2C[C@@H]2N1C(=O)[C@@H](N)C12CC3CC(CC(O)(C3)C1)C2`, the outcome is reported as “inactive”.
In the case of `CC(=O)OCC(=O)[C@@]1(O)CC[C@H]2[C@@H]3CCC4=CC(=O)C=C[C@]4(C)[C@@]3(F)[C@@H](O)C[C@@]21C`, the outcome is reported as “inactive”.
